According to the supplement of paper PMC10849652:
About 8,800 targets were measured; listed, in parts, are those with a hit and a random draw of the rest. About 0.5% of all pairs of compound and target were hits. A number with no mark means an inactive call.

Key:
Experiment in all cases: log2 fold change, soluble protein after heating vs DMSO (PISA); higher = thermal stabilisation; K562 lysate, 10 uM; active = over 0.2 and 3.5 SD of the protein, either way, in both replicates (recomputed)
erlotinib = compound: C#Cc1cccc(Nc2ncnc3cc(OCCOC)c(OCCOC)cc23)c1 [erlotinib]
Outline: (§1)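 Soluble protein was defined as the supernatant remaining after 21,000xg for 90 min, following pooling of heated aliquots and adjustment to 0.5% NP-40 at 4°C. Before that, crude K562 extract at 1 mg/mL protein in PBS pH 7.4 with 1 mM MgCl2 was treated with 10 μM compound for 30 min and heated for 3 min across 48°C-58°C. Quantification used TMTpro 16plex LC-MS/MS with channel sums equalised, and values are log-two fold changes in thermal stability relative to solvent controls from duplicates.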

[1] = compound: C/C(=N\NC(=O)C1=CC(=CC=C1)S(=O)(=O)N2CCOCC2)/C3=C(C=CC(=C3)Cl)O
Outline: as §1

[2] = compound: C1=CC(=CC=C1C2=NC3=C(N2)C=C(C=C3)C(=O)N)OC4=CC=C(C=C4)Cl
Outline: as §1

[3] = compound: C1=CC2=C(C=CC(=C2)/C=C\3/C(=O)NC(=NCC4=CC=CS4)S3)N=C1
Outline: as §1

[4] = compound: C1=CC2=NC=CN=C2C=C1/C=C/3\C(=O)NC(=O)S3
Outline: as §1

[5] = compound: C1=CC=C(C=C1)C2=NC(=C(N2)C3=CC=NC=C3)C4=CC(=C(C=C4)Cl)O
Outline: as §1

[6] = compound: C1=CC=C2C(=C1)C3=NNC4=CC=CC(=C43)C2=O
Outline: as §1

[7] = compound: C1CCN(C1)C(=O)NC2=CC=CC(=C2)NC3=NC=C(C(=N3)NCCC4=CN=CN4)Br
Outline: as §1

[8] = compound: C1CN(CCC1(CC2=CC=C(C=C2)Cl)N)C3=NC=NC4=C3C=CN4
Outline: as §1

IRAK-1-4 Inhibitor I = compound: C1COCCN1CCN2C3=CC=CC=C3N=C2NC(=O)C4=CC(=CC=C4)[N+](=O)[O-] [IRAK-1-4 Inhibitor I]
Outline: as §1

ibrutinib = compound: C=CC(=O)N1CCC[C@@H](n2nc(-c3ccc(Oc4ccccc4)cc3)c3c(N)ncnc32)C1 [ibrutinib]
Outline: as §1

[9] = compound: CC(=O)c1cnc2ccc(-c3cc(Cl)c(O)c(Cl)c3)nc2c1N[C@H]1CC[C@H](CN(C)C)CC1
Outline: as §1

ralimetinib = compound: CC(C)(C)Cn1c(N)nc2ccc(-c3[nH]c(C(C)(C)C)nc3-c3ccc(F)cc3)nc21 [ralimetinib]
Outline: as §1

[10] = compound: CC(C)(O)CC(=O)NCCn1ccc2ncnc(Nc3ccc(Oc4cccc(C(F)(F)F)c4)c(Cl)c3)c21
Outline: as §1

[11] = compound: CC(C)C1=C2N=C(C=C(N2N=C1)NCC3=CC=CC=C3)NCCCCCCN
Outline: as §1

[12] = compound: CC1=C(C(CC(=O)N1)C2=CC=C(C=C2)C(F)(F)F)C(=O)NC3=C(C=C4C(=C3)C=NN4)F
Outline: as §1

[13] = compound: CC1=C(C=C(C=C1)NC(=O)C2=CC(=CC=C2)N(C)C)NC(=O)C3=CC=C(C=C3)O
Outline: as §1

[14] = compound: CC1=CC=C(C=C1)SC2=C3C=C(SC3=CN=C2)C(=O)N
Outline: as §1

[15] = compound: CC1=C(C2=C(C=C1)C(=O)C3=CC=CC=C3N2CCCN)C
Outline: as §1

[16] = compound: CC1=C(C=C(C=C1)NC(=O)C2=CC(=CC=C2)C(C)(C)C#N)NC3=CC4=C(C=C3)N=CN(C4=O)C
Outline: as §1

Sequence of UniProt Q8N5S9 (Q8N5S9 whole entry, looked up): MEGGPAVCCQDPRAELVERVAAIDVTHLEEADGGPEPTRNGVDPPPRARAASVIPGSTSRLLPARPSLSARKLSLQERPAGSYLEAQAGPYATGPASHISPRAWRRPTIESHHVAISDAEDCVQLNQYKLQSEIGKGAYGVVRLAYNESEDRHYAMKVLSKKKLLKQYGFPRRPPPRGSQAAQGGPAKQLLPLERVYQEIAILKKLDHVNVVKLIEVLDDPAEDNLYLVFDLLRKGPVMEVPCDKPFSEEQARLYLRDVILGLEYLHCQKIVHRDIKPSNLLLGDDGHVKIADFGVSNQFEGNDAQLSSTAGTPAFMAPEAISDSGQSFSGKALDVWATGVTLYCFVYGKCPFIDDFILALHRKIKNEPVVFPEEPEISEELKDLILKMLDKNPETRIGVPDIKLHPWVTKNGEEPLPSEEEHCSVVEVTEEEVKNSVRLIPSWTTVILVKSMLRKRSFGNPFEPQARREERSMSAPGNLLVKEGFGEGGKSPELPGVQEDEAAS
Sequence of UniProt Q9Y297 (Q9Y297 whole entry, looked up): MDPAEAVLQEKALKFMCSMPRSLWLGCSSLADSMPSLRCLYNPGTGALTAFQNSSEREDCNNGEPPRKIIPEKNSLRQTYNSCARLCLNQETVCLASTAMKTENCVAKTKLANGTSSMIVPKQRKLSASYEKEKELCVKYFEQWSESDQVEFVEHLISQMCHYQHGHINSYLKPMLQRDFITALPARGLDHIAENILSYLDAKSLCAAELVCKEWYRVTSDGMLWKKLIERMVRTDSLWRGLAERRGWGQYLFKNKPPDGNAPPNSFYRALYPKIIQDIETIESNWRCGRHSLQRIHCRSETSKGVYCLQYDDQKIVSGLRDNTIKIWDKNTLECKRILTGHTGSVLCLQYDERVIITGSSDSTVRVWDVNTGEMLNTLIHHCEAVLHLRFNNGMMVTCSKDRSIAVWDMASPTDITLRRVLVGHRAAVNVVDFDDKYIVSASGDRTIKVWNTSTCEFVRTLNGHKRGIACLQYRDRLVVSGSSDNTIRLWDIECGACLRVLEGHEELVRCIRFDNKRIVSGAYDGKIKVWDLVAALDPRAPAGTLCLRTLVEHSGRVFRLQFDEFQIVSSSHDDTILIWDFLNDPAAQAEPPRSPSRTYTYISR
Sequence of UniProt Q96NL8 (Q96NL8 whole entry, looked up): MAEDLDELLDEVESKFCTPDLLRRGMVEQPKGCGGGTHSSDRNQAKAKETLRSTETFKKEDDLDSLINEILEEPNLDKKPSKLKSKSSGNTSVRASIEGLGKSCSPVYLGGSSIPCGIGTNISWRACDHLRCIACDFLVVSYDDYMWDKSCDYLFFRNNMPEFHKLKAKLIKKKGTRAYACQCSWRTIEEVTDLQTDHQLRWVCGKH
Sequence of UniProt Q5H9F3 (Q5H9F3 whole entry, looked up): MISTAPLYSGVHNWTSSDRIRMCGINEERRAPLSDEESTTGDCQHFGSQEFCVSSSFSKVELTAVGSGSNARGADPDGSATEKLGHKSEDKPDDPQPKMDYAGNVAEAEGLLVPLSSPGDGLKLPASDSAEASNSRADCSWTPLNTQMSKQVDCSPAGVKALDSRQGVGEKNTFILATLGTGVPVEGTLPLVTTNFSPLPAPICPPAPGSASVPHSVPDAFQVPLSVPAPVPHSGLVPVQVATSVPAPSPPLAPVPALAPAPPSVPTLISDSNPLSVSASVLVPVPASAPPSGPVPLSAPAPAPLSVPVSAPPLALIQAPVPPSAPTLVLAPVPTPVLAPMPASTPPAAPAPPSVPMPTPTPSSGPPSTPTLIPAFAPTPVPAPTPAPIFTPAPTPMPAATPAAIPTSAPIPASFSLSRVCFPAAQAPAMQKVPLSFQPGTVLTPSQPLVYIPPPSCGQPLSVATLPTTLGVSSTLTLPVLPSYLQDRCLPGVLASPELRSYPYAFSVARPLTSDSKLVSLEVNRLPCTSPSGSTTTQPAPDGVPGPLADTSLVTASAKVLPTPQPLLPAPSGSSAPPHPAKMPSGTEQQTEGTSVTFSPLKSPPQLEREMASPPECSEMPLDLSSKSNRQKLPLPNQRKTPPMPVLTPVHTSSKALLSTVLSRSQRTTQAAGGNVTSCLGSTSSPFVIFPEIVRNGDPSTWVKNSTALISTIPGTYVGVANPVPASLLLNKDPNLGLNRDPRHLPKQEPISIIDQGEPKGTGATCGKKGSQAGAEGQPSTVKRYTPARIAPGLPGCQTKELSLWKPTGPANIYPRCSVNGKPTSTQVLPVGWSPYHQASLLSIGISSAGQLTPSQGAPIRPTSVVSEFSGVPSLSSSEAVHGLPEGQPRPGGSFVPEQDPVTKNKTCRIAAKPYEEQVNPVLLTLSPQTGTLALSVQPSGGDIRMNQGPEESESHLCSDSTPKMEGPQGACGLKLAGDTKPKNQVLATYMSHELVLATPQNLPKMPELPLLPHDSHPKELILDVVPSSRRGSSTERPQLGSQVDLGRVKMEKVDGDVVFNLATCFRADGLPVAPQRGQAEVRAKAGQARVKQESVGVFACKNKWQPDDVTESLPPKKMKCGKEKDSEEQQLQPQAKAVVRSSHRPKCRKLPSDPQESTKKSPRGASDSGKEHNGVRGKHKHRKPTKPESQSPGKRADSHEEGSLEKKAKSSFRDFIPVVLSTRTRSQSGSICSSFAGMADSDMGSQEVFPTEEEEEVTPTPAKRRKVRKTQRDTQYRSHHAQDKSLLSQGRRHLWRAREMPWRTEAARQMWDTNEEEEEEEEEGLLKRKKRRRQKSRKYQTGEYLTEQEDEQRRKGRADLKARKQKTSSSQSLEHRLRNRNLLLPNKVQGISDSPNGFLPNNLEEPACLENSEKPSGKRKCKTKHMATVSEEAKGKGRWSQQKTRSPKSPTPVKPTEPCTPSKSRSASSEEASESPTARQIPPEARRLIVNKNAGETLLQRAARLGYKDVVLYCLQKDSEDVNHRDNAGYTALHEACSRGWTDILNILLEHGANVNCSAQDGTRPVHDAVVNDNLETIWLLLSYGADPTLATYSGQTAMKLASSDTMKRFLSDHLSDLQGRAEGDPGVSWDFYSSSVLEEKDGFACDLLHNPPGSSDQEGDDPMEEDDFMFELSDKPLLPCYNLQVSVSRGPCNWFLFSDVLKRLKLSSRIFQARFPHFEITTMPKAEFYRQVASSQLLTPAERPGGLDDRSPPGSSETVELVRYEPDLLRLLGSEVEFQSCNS
Sequence of UniProt Q9BV29 (Q9BV29 whole entry, looked up): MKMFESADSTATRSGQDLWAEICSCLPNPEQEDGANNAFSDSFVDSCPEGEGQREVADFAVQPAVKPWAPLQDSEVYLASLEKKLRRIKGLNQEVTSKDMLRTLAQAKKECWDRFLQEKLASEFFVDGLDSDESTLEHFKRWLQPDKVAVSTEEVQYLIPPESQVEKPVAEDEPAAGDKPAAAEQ
Sequence of UniProt Q00535 (Q00535 whole entry, looked up): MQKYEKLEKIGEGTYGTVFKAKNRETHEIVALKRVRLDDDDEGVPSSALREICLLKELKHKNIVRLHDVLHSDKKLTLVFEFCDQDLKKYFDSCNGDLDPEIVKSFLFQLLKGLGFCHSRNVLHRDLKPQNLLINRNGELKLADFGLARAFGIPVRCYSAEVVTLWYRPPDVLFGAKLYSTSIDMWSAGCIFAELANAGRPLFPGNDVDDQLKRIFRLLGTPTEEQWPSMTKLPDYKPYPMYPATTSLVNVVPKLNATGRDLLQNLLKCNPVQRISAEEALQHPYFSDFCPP
Sequence of UniProt A8MTT3 (A8MTT3 whole entry, looked up): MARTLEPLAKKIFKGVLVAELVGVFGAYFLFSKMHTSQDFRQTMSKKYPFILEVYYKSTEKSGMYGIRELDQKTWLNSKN
Sequence of UniProt Q9BSU1 (Q9BSU1 whole entry, looked up): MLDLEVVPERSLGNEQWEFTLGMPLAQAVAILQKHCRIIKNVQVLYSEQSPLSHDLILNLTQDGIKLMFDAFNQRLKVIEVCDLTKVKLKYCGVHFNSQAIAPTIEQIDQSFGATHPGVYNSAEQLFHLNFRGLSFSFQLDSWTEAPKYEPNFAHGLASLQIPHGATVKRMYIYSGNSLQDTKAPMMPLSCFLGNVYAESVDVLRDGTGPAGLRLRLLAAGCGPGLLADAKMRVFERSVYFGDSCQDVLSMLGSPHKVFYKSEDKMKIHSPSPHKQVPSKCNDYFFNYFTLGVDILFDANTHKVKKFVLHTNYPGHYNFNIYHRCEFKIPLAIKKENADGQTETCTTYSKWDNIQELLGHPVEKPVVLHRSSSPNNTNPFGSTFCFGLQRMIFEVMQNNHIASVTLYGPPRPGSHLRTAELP
Sequence of UniProt Q15834 (Q15834 whole entry, looked up): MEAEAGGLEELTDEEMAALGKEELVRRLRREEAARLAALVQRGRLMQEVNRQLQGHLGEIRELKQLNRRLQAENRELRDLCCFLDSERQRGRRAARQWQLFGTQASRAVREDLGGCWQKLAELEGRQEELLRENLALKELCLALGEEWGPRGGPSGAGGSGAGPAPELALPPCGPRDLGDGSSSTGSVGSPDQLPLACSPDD
Sequence of UniProt Q86Y37 (Q86Y37 whole entry, looked up): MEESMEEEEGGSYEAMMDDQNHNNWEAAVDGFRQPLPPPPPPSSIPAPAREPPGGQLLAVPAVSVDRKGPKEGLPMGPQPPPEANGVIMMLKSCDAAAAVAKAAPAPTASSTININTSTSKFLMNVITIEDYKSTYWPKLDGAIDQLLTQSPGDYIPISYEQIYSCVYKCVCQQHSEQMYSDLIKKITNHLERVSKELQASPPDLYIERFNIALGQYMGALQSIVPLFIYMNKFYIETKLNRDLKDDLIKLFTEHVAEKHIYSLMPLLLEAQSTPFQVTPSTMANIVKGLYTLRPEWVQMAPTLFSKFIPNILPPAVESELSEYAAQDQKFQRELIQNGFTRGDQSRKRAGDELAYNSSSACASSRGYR
Sequence of UniProt Q9H0Y0 (Q9H0Y0 whole entry, looked up): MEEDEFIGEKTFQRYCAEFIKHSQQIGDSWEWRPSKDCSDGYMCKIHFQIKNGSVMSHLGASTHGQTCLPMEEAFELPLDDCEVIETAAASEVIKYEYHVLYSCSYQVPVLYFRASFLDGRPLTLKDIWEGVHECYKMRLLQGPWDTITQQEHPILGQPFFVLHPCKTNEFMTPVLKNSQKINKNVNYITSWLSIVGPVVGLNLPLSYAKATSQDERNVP

Target	log2 fold change (erlotinib)	log2 fold change [1]	log2 fold change [2]	log2 fold change [3]	log2 fold change [4]	log2 fold change [5]	log2 fold change [6]	log2 fold change [7]	log2 fold change [8]	log2 fold change (IRAK-1-4 Inhibitor I)	log2 fold change (ibrutinib)	log2 fold change [9]	log2 fold change (ralimetinib)	log2 fold change [10]	log2 fold change [11]	log2 fold change [12]	log2 fold change [13]	log2 fold change [14]	log2 fold change [15]	log2 fold change [16]
BTRC (UniProt Q9Y297)	0.002	0.085	-0.078	0.001	0	-0.007	0.029	-0.138	-0.028	0.018	0.026	0.012	0.068	-0.033	0.045	0.015	0.075	-0.002		
CCP110 (UniProt O43303)	0.081	-0.436 (active)	0.046	-0.022	0.03	-0.088	-0.047	-0.051	0.051	0.075	-0.008		0.082	0.001	0.054		0.113		-0.186	0.01
CDK5 (UniProt Q00535)	-0.018	-0.065	0.126	-0.041	-0.023	0.01		0.367	0.004	0.033	0.015	0.53 (active)	0.004	-0.023	-0.032	-0.034	0.023	-0.058	-0.006	-0.052
CHD4 isoform 2 (UniProt Q14839)	-0.02	0.009	0.007	0.004	-0.016	-0.004	-0.013	-0.013	0.031	-0.015	-0.003	-0.008	0.026	0.011	0.025	0.001	0.006	0.022	-0.037	0.004
CCDC85B (UniProt Q15834)	-0.126	0.22	-0.066	-0.022	-0.001	-0.058	0.015	-0.361	-0.203	0.011	0.215	-0.248	-0.001	0.05	0.056		-0.163	0.014	0.004	-0.016
C16orf70 (UniProt Q9BSU1)	0.023	0.194	-0.06	0.271 (active)	0.033	-0.128	-0.193	0.016	0.055	-0.021	-0.048	-0.011	0.034	0.031	-0.068		0.058	-0.024	-0.043	0
CDCA8 (UniProt Q53HL2)	0.112	0.054	0.009	-0.071	-0.12		-0.246	-0.01	-0.054		0.047				-0.082	0.038			0.011	
CCDC32 isoform 2 (UniProt Q9BV29)	-0.021	0.031	-0.027	0	-0.014	-0.003	0.007	0.048	0.049	0.057	0.276 (active)	0.026	-0.005	0	0.047	-0.017	0.028	0.03	-0.03	0.051
ATP13A1 (UniProt Q9HD20)	0.02	-0.09	-0.153	0.024	-0.026	0.02	-0.054	-0.04	0.033	0.015	-0.021	0.048	0.029	-0.104	0.036	0.005	0.062	0.007	-0.089	-0.108
C8orf37 (UniProt Q96NL8)	-0.006	-0.174	0.029	-0.064	0.005	0.001	0.037	-0.067	0.007	-0.047	0.214	-0.037	-0.004	0.031	-0.038		0.031	-0.089	-0.006	0.089
BRD3 (UniProt Q15059)	-0.005	0.084	-0.065	0.004	-0.033		-0.013	-0.001	0.036		-0.011	0.04			0.095	-0.054		-0.074	-0.033	0.059
BORCS5 (UniProt Q969J3)	-0.014	-0.027	0.016	0.015	-0.036	-0.017	-0.012	0.029	0.128	0.004	0.088	-0.02	-0.033	0.012	0.033	0.153	0.034	-0.001	-0.012	0.021
CAMKK1 isoform 2 (UniProt Q8N5S9)	-0.037	0.042	-0.003	-0.085	0.043	-0.01	0.042	-0.076	-0.069	0.001	0.027	0.189	0.063	-0.153	-0.059	-0.008	0.004	0.138	-0.055	0.014
BCORL1 isoform 3 (UniProt Q5H9F3)	0.002	-0.015	0.15	-0.117		0.004	-0.115	-0.114	-0.005				-0.07	0.075	0.074		-0.01		0.001	-0.321
BBS7 (UniProt Q8IWZ6)	-0.095	0.146	-0.014	-0.034		0.057	-0.098	-0.068	0.082	0.022			0.047	0.015	-0.021	0.077	-0.013		0.182	0.181
ATG10 (UniProt Q9H0Y0)	0.062	0.043	-0.011	-0.012	-0.01	0.035	0.086	-0.004	-0.004	0.022	0.057		0.001	-0.013	-0.062	-0.132	0.012		0.063	0.053
CEBPZOS (UniProt A8MTT3)	-0.038	0.013	0.004	0.003		-0.014	0.006	-0.011	0.005	-0.015		0.02	0.035	0.022	-0.047	-0.054	-0.032	0.012	0.04	0.112
CACUL1 (UniProt Q86Y37)	0.232	-0.048	0.087	0.044		0.027	0.045	0.042	0.023	0.016		0.164	-0.023	0.073	0.027		0.115	-0.09	-0.165	-0.126
